The panel holds about 83,000 compounds, 20% with a hit somewhere; the sample as a whole holds those more often.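 Percent growth is the endpoint: 0 to 100 indicates growth inhibition (40 means 60% inhibition), 0 means no net growth, and negative values indicate cell death.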 Values without a mark were called inactive. Activity calls are given as the source filed them. Rule for the calls: active = growth percent below 10; inactive = the rest.
Legend:
Experiment in all cases: NCI-60 one-dose screen, 48 h (100 = growth as untreated, 0 = no growth, -100 = all killed)
Conditions in all cases: 10 µM unless noted
HCT-15 colon = system: HCT-15 colon
HT29 colon = system: HT29 colon
SNB-19 CNS = system: SNB-19 CNS
U251 CNS = system: U251 CNS
PC-3 prostate = system: PC-3 prostate
SK-MEL-5 melanoma = system: SK-MEL-5 melanoma
UACC-62 melanoma = system: UACC-62 melanoma
LOX IMVI melanoma = system: LOX IMVI melanoma
SK-MEL-28 melanoma = system: SK-MEL-28 melanoma

SMILES	growth (HCT-15 colon)	growth (HT29 colon)	growth (SNB-19 CNS) [%]	growth (U251 CNS)	growth (PC-3 prostate)	growth (SK-MEL-5 melanoma)	growth (UACC-62 melanoma)	growth (LOX IMVI melanoma)	growth (SK-MEL-28 melanoma)
O=C(NCCN1CCOCC1)OCc1ccc2c(Cl)cc(Cl)c(O)c2n1	19.5%	108%	59	44.6%	60%	53.8%	59.7%	51%	–
COc1ccc(-c2cc(-c3cn(-c4cccc(Cl)c4)nc3-c3ccc(OC)cc3)on2)cc1	91.2%	93.6%	92.7	90.2%	86.5%	98%	94%	102%	105%
CC12OC(CC(O)C1O)n1c3ccccc3c3c4c(c5c6ccccc6n2c5c31)C(=O)N(CCN1CCCC1)C4=O (stereo unspecified)	10.5%	5.08% (active)	13.4	11.8%	20.8%	28.9%	19.3%	-2.77% (active)	63%
NCCCNc1nc2ccccc2c2c(=O)c3cc(Cl)ccc3sc12	-76.9% (active)	-45.4% (active)	22.8	-95.1% (active)	-18.9% (active)	46.9%	-6.22% (active)	-90.5% (active)	-30% (active)
Cn1c(=O)c2[nH]c(SC/C(=N/O)c3ccc(Br)cc3)nc2n(C)c1=O	76.4%	70%	38.6	1.08% (active)	49.3%	33.4%	-14.2% (active)	36.9%	45.6%
Cc1cc(C)c2c(c1)N(C)c1ncnc(-n3c(C)nc4cc(C)ccc43)c1CC2C (stereo unspecified)	32.6%	34.3%	50.4	34.5%	24.7%	13.6%	31.6%	43.1%	59%
O=C(Nc1cccnc1Nc1ccccc1)c1cn(Cc2cccc(Oc3ccccc3)c2)nn1	30.5%	38.2%	64.5	54.4%	49.3%	26.6%	32.8%	37%	55.1%
CCCCCCCCCCOC(=O)c1nn(C(C)=O)c2cc(C)c(C)cc12	98.8%	92.1%	105	93.3%	73.7%	99.5%	93.3%	87.9%	109%
C/C=C1/CN(CCCCC)CC[C@H]1C(=O)c1cc2ccccc2[nH]1	87%	75.7%	96.7	98.1%	85.8%	87.9%	95%	90.1%	–
CCOC(=O)/C=C1\S/C(=N\Nc2cc(=O)[nH]c3ccc(Br)cc23)N(c2ccccc2)C1=O	42.3%	104%	90.4	77.1%	44.1%	98.3%	78.6%	90.6%	95.3%
Nc1ncnc2c1N=C(c1ccc(Cl)cc1)CC(c1cccc(Nc3ccnc4cc(Cl)ccc34)c1)N2 (stereo unspecified)	21.1%	36.3%	79.6	50%	55.4%	61.9%	81.2%	45.5%	86.8%
COC(=O)/C=C1/SC(=Nc2ccc(F)cc2)N(CCc2c[nH]c3ccc(O)cc23)C1=O	23.6%	36.7%	46.6	25.6%	33.3%	44.9%	23.5%	-10.7% (active)	51.8%
CCN1CCN(CCNc2nccc(-c3c(-c4ccc(F)c(O)c4)nc4occn34)n2)S1(=O)=O	17.8%	20.1%	73.7	45.7%	13.7%	-22.7% (active)	-44.9% (active)	15.6%	–
CCCCCCCCn1ccc2cc(NC(=O)CN=[N+]=[N-])ccc21	96.8%	104%	97.1	88.7%	91.2%	98%	84.2%	104%	–
CCC(C)(C)c1ccc(Nc2ccc(Nc3ccc(C(C)(C)CC)cc3)cc2)cc1	91.2%	67%	95.9	90.7%	65.8%	99.2%	83.2%	89.9%	105%
COCCn1cc(-c2nc(-c3cc4cccnc4n3C)cs2)c2ccccc21	21.5%	12.9%	63.5	33.3%	27.5%	2.5% (active)	46.2%	38.7%	73.1%
CCOc1ccc(/C=C/C(=O)c2cccc(OCCCOc3cccc(C(=O)/C=C/c4ccc(OCC)cc4)c3)c2)cc1	75.9%	94.2%	92.1	103%	75.2%	75.2%	57.9%	83.5%	87.1%
CCCC(O)Cn1ncc(C(=O)OCC)c1NC(=O)NCc1cccc(C(F)(F)F)c1 (stereo unspecified)	104%	85.9%	104	105%	64.7%	93.6%	80.1%	87.5%	–
CCn1cc(C(=O)N/N=C/c2ccccc2)c(=O)c2cc(F)c(N3CCNC(C)C3)c(F)c21 (stereo unspecified)	-86.5% (active)	-92% (active)	18.9	-92.3% (active)	48.9%	11.9%	-27.9% (active)	-87.3% (active)	–
CC/C(=C(/c1ccc(O)cc1)c1ccc(OCCN2CCCCC2)cc1)c1ccc(OC)cc1	20.1%	4.3% (active)	94.7	8.72% (active)	79.4%	88.6%	112%	-40% (active)	60.3%
O=C(c1cccc(N2CCOCC2)n1)c1c[nH]c2ccccc12	95.7%	105%	99.4	91.7%	83.5%	93.8%	82.8%	93%	98.6%
Nc1c(Br)cc2c(c1Br)Cc1cc([N+](=O)[O-])ccc1-2	104%	110%	94.5	95.5%	87.9%	91.4%	89.1%	102%	–
CCOC(=O)CC1CSC(N/N=C/c2ccc(F)c(Br)c2)=N1 (stereo unspecified)	101%	84.8%	110	94.7%	103%	101%	103%	101%	107%
Cc1cc(=O)oc2cc(Oc3nc(Br)cn4c(Br)cnc34)ccc12	95.6%	99.9%	74.6	47.6%	82.1%	40.3%	85.2%	74.3%	104%
Cn1cc(-c2csc(-c3cn(C)c4ccccc34)n2)c2cnccc21	-35.9% (active)	4.26% (active)	52.2	-48.7% (active)	54.8%	-76.2% (active)	61.4%	-87.5% (active)	-92.9% (active)
CC(C)(Sc1cc(C(C)(C)C)c(O)c(C(C)(C)C)c1)Sc1cc(C(C)(C)C)c(OC(=O)CCC(=O)O)c(C(C)(C)C)c1	22%	24.2%	47.4	34.4%	35.5%	50.1%	6.79% (active)	56.1%	54.1%
CC(C)(C)c1ccc(S(=O)(=O)Oc2ccc(-c3sc4cc(OS(=O)(=O)c5ccc(C(C)(C)C)cc5)ccc4c3C(=O)c3ccc(OCCN4CCCCC4)cc3)cc2)cc1	97.8%	90.8%	97.6	103%	88.8%	99.6%	95%	99.9%	97.8%
